According to PubChem BioAssay AID904 (National Center for Advancing Translational Sciences (NCATS), 2007):
Screen size: about 55,000 compounds; about 530 (0.96%) were called active. Not shown: some 7% with an inconclusive outcome. The call rests on the fitted dose curve; in most records, active means well fitted cell-killing curve with a large enough effect; inconclusive means small, poorly fitted or top-dose-only effect; inactive means no such curve, though single readings can be large or run the other way. What follows is part of a selection rich in actives, with near analogues and random picks from the rest. A call without a number means that no potency is given here.

assay: qHTS Screen for Compounds that Selectively Target Cancer Cells with p53 Mutations: Cytotoxicity of p53 Null Cells at the Nonpermissive Temperature; settings: H1299 p53-null (neo) cells, 39C, ATPlite viability, 24 h; series mostly up to 46.1 µM; further: nearly all actives have a fitted effect of over 50% in size
In short: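 Concentration-response (up to 46 uM) was run for 24 h at the nonpermissive 39C on H1299-p53A138V or H1299-neo cells. ATP content was measured with ATPlite luminescence. AC50 values were Hill-modeled after normalizing between DMSO and 100 uM tamoxifen killing.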
Potency means the concentration at half of the fitted maximal effect.

Structure (SMILES)	Potency	activity, negative = cell killing
Cc1ccc(-c2nn3c(=O)cc(CN4CCN(S(=O)(=O)c5ccc(Cl)cc5)CC4)nc3s2)cc1	inactive	–
Cc1ccc(-c2nnc(Nc3cccc(Br)c3)c3ccccc23)cc1S(=O)(=O)NCC1CCCO1 (centres undefined)	inactive	–
CC1=CC(=C(C#N)c2nc3ccccc3s2)C=C(C)N1c1ccc(F)cc1F	inactive	–
O=C(CSc1nc2c(c(=O)[nH]1)CN(Cc1ccc(F)cc1)CC2)Nc1ccccc1Cl	inactive	–
Cc1cc(C)cc(OC(C)C(=O)Nc2nc3c(s2)CCCC3)c1 (centres undefined)	inactive	–
O=C(Cn1ncc2c3ccccc3n(Cc3ccccc3)c2c1=O)NC1CCCCCC1	inactive	–
CCc1nnc(SCC(=O)Nc2cc(OC)ccc2OC)nc1CC	inactive	–
Cc1ccc(NC(=O)c2nc(S(=O)(=O)Cc3cccc(C)c3)ncc2Cl)cc1	22.4 µM (active)	–
COCCN(Cc1ccco1)C(=O)Cn1ncc2c([nH]c3ccccc32)c1=O	inactive	–
CCCCCCCCC(=O)NCCOc1ccccc1	inactive	–
COc1ccc(-c2csc(NC(=O)COC(=O)Cc3ccc(Cl)cc3Cl)n2)cc1	inactive	–
CC(C)c1ccc(NC(=O)c2ccc3c(O)c(S(=O)(=O)c4ccccc4)c(=O)[nH]c3c2)cc1	7.94 µM (active)	–
O=C(/C=C/c1cn(CC(O)CN2CCc3ccccc32)c2ccccc12)c1ccc(Br)cc1 (centres undefined)	inactive	–
CCCC(=O)Nc1cc(C(=O)NCc2ccc(OC)cc2)ccc1S(=O)(=O)c1ccc(Cl)cc1	inactive	–
COc1ccc(NC(=O)c2cc3cc(C)ccc3n2C)cc1	inactive	–
COc1ccccc1-c1cc(C(F)(F)F)nc(S(=O)(=O)CCCC(=O)Nc2cc(C)ccc2O)n1	22.4 µM (active)	–
O=C(ON=C1CCN(S(=O)(=O)c2ccccc2)CC1)c1ccc(Cl)cc1	inactive	–
CCc1ccc(C2CC(=O)c3c([nH]c(C(=O)OCc4ccc(C)cc4)c3C)C2)cc1 (centres undefined)	inactive	–
Cc1c(Cl)cccc1NC(=O)c1noc2c1CCCC2	inactive	–
COc1cccc(Nc2nc3ccccc3c3nncn23)c1	inactive	–

Structure (SMILES)	Potency	activity, negative = cell killing
Cc1ccc(S(=O)(=O)c2cn(Cc3ccccc3)c3cc(N4CCCC4)c(F)cc3c2=O)c(C)c1	inactive	–
Cc1c(NC(=O)c2cc(-c3ccc(Br)cc3)on2)c(=O)n(-c2ccccc2)n1C	inactive	–
CCCCOc1ccc(CN2C(=O)C(=O)c3cc(Br)cc(C)c32)cc1OC	11.2 µM (active)	–
Cc1ccc(CN(C(=O)COc2ccc(Cl)cc2C)C2CCS(=O)(=O)C2)o1 (centres undefined)	inactive	–
CN(Cc1ccccc1)C(=O)COC(=O)c1ccccc1Nc1ccccc1	–	-8.55% [at 1.84 µM] (inactive)
CCn1c2ccccc2c2nnc(N3CCN(c4cc(C)ccc4C)CC3)nc21	inactive	–
O=C(CNS(=O)(=O)c1cccs1)N1CCN(c2ccccc2Cl)CC1	inactive	–
COc1cc(OC)c(C(=O)Nc2ccccc2-c2ccccc2)cc1OC	–	18.9% [at 1.84 µM] (inactive)
Cc1cc(C)cc(-n2c(SCC(=O)NCC3CCCO3)nc3c([nH]c4ccccc43)c2=O)c1 (centres undefined)	inactive	–
Cc1cccc2nc(-c3ccc(Cl)s3)c(Nc3ccc4c(c3)OCCO4)n12	inactive	–
COc1ccc(OC)c(NC(=O)CSC2=Nc3ccccc3C3=NC(CC(=O)NCCc4ccccc4)C(=O)N23)c1 (centres undefined)	inactive	–
CC(=O)Nc1ccc(S(=O)(=O)N2CCN(c3ccc([N+](=O)[O-])c(NCCN4CCOCC4)c3)CC2)cc1	inactive	–
CCOc1ccc(CNC(=O)C2CCN(c3nnc(-n4cccc4CNc4ccc(C)cc4)s3)CC2)cc1OC	inactive	–
O=C(O)c1ccc(CSc2nc3cccnc3n2Cc2cccc(F)c2)cc1	inactive	–
COc1cc(C(=O)N2CCN(c3ccc(Nc4ccc(C)cc4)nn3)CC2)cc(OC)c1OC	inactive	–
O=C(CSc1ccc(C(F)(F)F)cc1[N+](=O)[O-])NCCOc1ccccc1	inactive	–
COc1cc(Cl)c(C)cc1NC(=O)CCc1nc2cccnc2n1Cc1cccs1	inactive	–
O=C(Cc1cccs1)Nc1nnc(SCc2ccc(F)cc2)s1	inactive	–
CCOc1ccc(NC(=O)CN(Cc2ccccc2)S(=O)(=O)c2ccc(Cl)cc2)cc1	inactive	–
